STAT3 SMM: STAT3 (human) binding. Small molecule microarray, His-STAT3 binding, anti-His fluorescence. calls only. 17,000 compounds, 0.2% hits;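 active means compounds whose four printed spots each show fluorescence over background unusually high for their array block, chance value under 7%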
p53 mut binder: mutant p53 (human) binding. small molecule microarray binding, anti-GST fluorescence. calls only. 17,000 compounds, 0.4% hits. AID 624136;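 active means compounds whose four printed spots each glow above background more than chance allows, each with a p-value under 7%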
c-Myc SMM: c-Myc (human) binding. P01106. small molecule microarray, His-c-Myc binding, anti-His fluorescence. calls only. 17,000 compounds, 1.5% hits. AID 624141;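 active means spot fluorescence over background with P-value below 7% in all four replicate spots, showing protein binding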;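 further: score is binary with 100 for all four spots passing and 0 otherwise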
NFkB binder: binders of human NF-kappa-B p105; P19838; Small molecule microarray, anti-His fluorescence binding; calls only; 17,000 compounds, 1.3% hits;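 active means spot fluorescence over background significantly raised, with a chance value under 7% in all four replicate spots of the compound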;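 further: probe protein is his-tagged human p50 processed subunit at 1 µg/ml; raw spot fluorescence signals with no normalization applied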
mut p53 react: restores mutant p53 pathway signaling in SW480 cells; SW480 PUMA-promoter luciferase, p53 mutant reactivation; activation, % at 9.98 µM; 28,000 compounds, 1.5% hits; in the data active means activation above about 52%
Active calls of the source: *; i = inactive; . = not tested or not shown; + = active, no number. In the library only some 2.6% were active in any assay of this set; here they are far more common.

SMILES | STAT3 SMM | p53 mut binder | c-Myc SMM | NFkB binder | mut p53 react
CN1C(=O)c2cccc(NC(=O)C3COc4ccccc4O3)c2C1=O (centres undefined) | . | . | . | . | 0
CC(=O)Nc1ccccc1NC(=O)COc1ccc2ccccc2c1Br | i | i | i | i | -10
COc1ccc(NC(=O)CSc2nnc(C)s2)c([N+](=O)[O-])c1 | . | . | . | . | 2
CC(C)NC(=O)N(C)C[C@H]1OCCCC[C@H](C)Oc2ccc(NC(=O)c3ccncc3)cc2C(=O)N([C@H](C)CO)C[C@@H]1C | i | i | i | + | 3
CCOC(=O)c1c(CSc2nc(C)cc(C)n2)nc2c3ccccc3ccn12 | . | . | . | . | 90*

Screens as filed in PubChem.
